Screens as filed in PubChem BioAssay.
TRPML1 blocker – blocks the human TRPML1 channel; AID 624415; activity change, negative = inhibition, % (no concentration beside the values); TRPML1-inducible cells, Ca2+ dye fluorescence, FDSS; stronger effect = lower value; inhibition of EC80 agonist-evoked calcium signal; Q9GZU1; hit rate 0.02% among 390,000; in the data active = activity change below about -50%; inconclusive = between about -30% and that limit;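 note: stimulus is agonist 54-4 at its EC80 concentration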
Target sequence (Q9GZU1 whole entry, looked up): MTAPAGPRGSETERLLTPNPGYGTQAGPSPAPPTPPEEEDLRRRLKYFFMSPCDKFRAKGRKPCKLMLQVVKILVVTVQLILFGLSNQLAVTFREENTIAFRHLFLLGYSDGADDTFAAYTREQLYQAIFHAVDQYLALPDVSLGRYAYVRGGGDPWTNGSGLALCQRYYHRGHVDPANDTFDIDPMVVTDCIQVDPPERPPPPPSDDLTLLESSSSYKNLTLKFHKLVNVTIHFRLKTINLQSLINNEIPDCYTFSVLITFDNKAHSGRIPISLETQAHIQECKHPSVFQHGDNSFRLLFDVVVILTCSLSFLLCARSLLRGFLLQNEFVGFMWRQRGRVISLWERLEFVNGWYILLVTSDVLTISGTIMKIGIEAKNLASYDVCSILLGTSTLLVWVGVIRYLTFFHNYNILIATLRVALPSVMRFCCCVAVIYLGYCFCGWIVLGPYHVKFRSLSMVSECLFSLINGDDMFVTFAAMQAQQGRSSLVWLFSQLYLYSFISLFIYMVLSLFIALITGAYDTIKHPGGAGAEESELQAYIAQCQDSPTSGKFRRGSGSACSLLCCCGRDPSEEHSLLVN
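TRPML1-DL cells, Tet-induced overnight (~16 h, 37 °C) at 1,500 cells/well, were loaded with Ca8 no-wash dye plus quencher for 45-90 min at room temperature. Compounds were pinned during FDSS kinetic reading; agonist 54-4 at EC80 (4 uM final) then added.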
DRD3 antagonist – blocks the human D3 dopamine receptor | hit rate 2.5% among 360,000 | D3R cells, DiscoveRx beta-arrestin luminescence, antagonist mode; stronger effect = lower value | max response, negative = inhibition, % | AID 652054; in the data active = max response below about -50%; inconclusive = no clear call, values can overlap the other calls
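Cells plated overnight at 1500 cells/well, then exposed to library compounds with dopamine controls for 90 minutes at 37 degrees C. DiscoveRx reagent added for 30–60 minutes at room temperature; luminescence read, quantitative HTS format.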
DRD3 agonist – agonists of human D3 dopamine receptor; D3R DiscoveRx beta-arrestin cells, luminescence, 90 min; max activation, %; hit rate 0.58% among 410,000; AID 652048; in the data active = max activation above about 30%
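Agonist-mode cell screen: cells plated at 1500/well and incubated overnight at 37 °C, then exposed to library compounds for 90 min at 37 °C. Detection reagent was added for 30–60 min at room temperature, and luminescence was read.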
TRPML1 ag – activates the human TRPML1 channel. Q9GZU1. TRPML1-expressing cells, Ca2+ dye fluorescence, FDSS. activation, % (no concentration beside the values). hit rate 0.12% among 410,000. AID 624414; in the data active = activation above about 50%; inconclusive = mostly about 30% to 49%
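Kinetic FDSS Ca2+ read in Tet-induced TRPML1-DL cells (ABD Ca8 dye plus quencher, 45-90 min RT loading): baseline, then compound, then 110 s agonist window; EC80 agonist 54-4 at 4uM final added afterwards for a 110 s antagonist window.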
Numbers stand for hits; . = inactive; ? = inconclusive; / = not tested or not shown. An excerpt weighted towards active compounds, which were near 2.9% of everything screened.

SMILES	TRPML1 blocker	DRD3 antagonist	DRD3 agonist	TRPML1 ag
CCOC(=O)c1ccccc1NC(=O)Cn1c(=O)n(CCCC(=O)NCc2ccc3c(c2)OCO3)c(=O)c2ccccc21	.	/	.	.
FC(F)(F)c1nc(-c2ccncc2)ncc1-c1nnnn1-c1ccccc1	.	.	.	.
CC(=O)N1CCc2cc(C(=O)CN3CCC(C)CC3)ccc21	.	.	.	.
Cn1c(SCCC#N)nnc1-c1ccccc1F	.	.	.	.
COc1cccc2c1cc1c(=O)n(CC(=O)N3CCN(c4cccc(C)c4)C(C)C3)nc(C)n12 (configuration not stated)	.	/	.	.
CCOc1ccc(S(=O)(=O)NCc2cccn2Cc2cccc(C)c2)cc1	.	/	.	.
Cc1cc(NC(=O)CCN2CCCCC2)ccc1Br	.	.	.	.
Cc1ccc(N/N=C(\Cc2nc3ccccc3[nH]2)c2ccccc2)cc1	.	-60	.	.
C/C(=N/Nc1ccnc2cc(Cl)ccc12)c1ccc(N)cc1	.	?	.	.
Cc1ccccc1OC1(C)CCN(Cc2ccc3ccccc3c2)C1 (configuration not stated)	/	.	.	.
CC(C)(C)OC(=O)NCCc1nnc(S(=O)(=O)Cc2ccc(Cl)cc2Cl)o1	.	-71	.	.
Cn1c(=O)cc(SCC(=O)NCCCN2CCN(c3ccc(F)cc3)CC2)c2ccccc21	.	-69.1	.	.
COc1ccc(C(NC(=O)CN2CCCCCC2)c2ccc(OC)cc2)cc1	.	-52.5	.	.
CCc1ccc(NC(=O)[C@H](NC(=O)[C@@H]2Cc3ccccc3CN2)c2ccccc2)cc1	.	-101.1	.	.
c1ccc(-c2nnc(CN3CCN(c4ccccc4)CC3)o2)cc1	.	.	55	.
Cc1cccc(C)c1NC(=O)CN(C)C(=O)c1ccc(-n2cncn2)c([N+](=O)[O-])c1	.	-68.2	.	.
COC(=O)c1ccccc1NC(=O)CN1CCC(C(=O)c2ccc3c(c2)OCCO3)CC1	.	.	40	.
O=C1NC[C@H](Cc2ccccc2)N(C[C@@H]2CCCN2C[C@H](Cc2ccc(O)cc2)N2C[C@H](Cc3ccc(O)cc3)N(CCc3ccccc3)C(=O)C2=O)C1=O	/	.	.	.
CCOc1nc(C#N)nc(N2CCOCC2)n1	/	/	/	.
CCOc1ccc(Cl)cc1-c1cc(C(=O)NCC2CCCCC2)[nH]n1	/	?	.	.
COc1ccc(C2=C(C#N)C(=O)OC2)cc1	.	-56	.	.
CN(C)CCOc1ccccc1-c1ccccc1	.	?	.	.
COc1ccc(CCNC(=O)c2cc(-c3ccc(C)cc3)nc3n[nH]c(-c4ccccc4)c23)cc1OC	.	/	73.7	.
CCCCCNc1nc(N2CCCC2)c2c(c1C#N)CCN(C)C2	.	-66	.	.
COCC1CCN(Cc2cn(-c3ccccc3F)nc2-c2cc(C)sc2C)CC1	.	-84.2	.	.
SMILES	TRPML1 blocker	DRD3 antagonist	DRD3 agonist	TRPML1 ag
COc1ccc(NC(=O)c2ccc(NC(=O)CN3CCN(c4ccc(O)cc4)CC3)cc2)cc1	.	.	82	.
O=C(NNC(=O)c1cccnc1)Nc1ccc(Cl)c(Cl)c1	.	.	.	.
O=C(CN1C(=O)c2ccccc2S1(=O)=O)Nc1cc(S(=O)(=O)N2CCOCC2)ccc1N1CCOCC1	/	/	/	.
C#CCOCCOCCOCCNc1nc(N2CCN(C(=O)CCCCCCCCCCNC(=O)[C@H](CCCCN)n3cc(C[C@@H](C)CC)nn3)CC2)nc(N2CCN(C(=O)CCCCCCCCCCNC(=O)[C@H](CCCCN)n3cc(C[C@@H](C)CC)nn3)CC2)n1	.	-51	.	.
CC(=O)N1CCc2cc(C(=O)CN3CCN(c4cccc(Cl)c4)CC3)ccc21	.	-50	.	.
COc1ccccc1C(c1nnnn1Cc1ccccc1)N1CCN(C2CCCC2)CC1 (configuration not stated)	.	-58.5	.	.
CCOCCCNC(=O)C(c1ccc(Cl)cc1)N1CCN(c2ccccc2)CC1 (configuration not stated)	.	.	.	.
COCCn1nnnc1C(c1cc2cccc(C)c2[nH]c1=O)N1CCN(c2ccccc2F)CC1 (configuration not stated)	.	-54	.	.
O=C(Nc1ccc(N2CCOCC2)c(Cl)c1)c1ccccc1Cl	.	-53	.	.
CCN(CC)CCCOC(=O)C(c1ccccc1)c1ccccc1	/	-85	.	/
Cc1ccc(C2=Nc3ccccc3N(CC(=O)Nc3ccccc3F)C(=O)C2)cc1C	.	/	.	.
O=C(NCCCN1CCc2ccccc2C1)C1CCN(c2nnc(-n3cccc3)s2)CC1	.	-82.3	.	.
CCOC(=O)CSc1ncnc2c1sc1nc(N3CCOCC3)c3c(c12)CCCC3	.	.	60.9	.
OC(COCc1ccccc1)CN1CCN(c2ccccc2)CC1 (configuration not stated)	.	?	.	.
COc1cccc(CNC(=O)c2cc(C)nc3c2c(C)nn3-c2ccc(C)cc2)c1	.	/	37	.
CCOC(=O)c1ccc(OCCN2C[C@H](O)[C@@H](O)[C@H](O)[C@H]2CO)cc1	/	/	.	/
COc1ccc(/C=N/Nc2cc(C)nc(N3CCOCC3)n2)cc1OC	.	.	.	.
CCc1ccc(NC(=O)N2CCN(c3nnc(C)c4c(C)n(-c5ccc(Cl)cc5)nc34)CC2)cc1	.	/	.	.
O=C(Nc1ccc(O)c2c(=O)cc(-c3ccccc3Cl)oc12)c1ccc(F)cc1	.	.	.	.
Cc1ccc(S(=O)(=O)N2CCCc3cc(NC(=O)c4ccc(C(C)(C)C)cc4)ccc32)cc1	.	/	.	.
CCn1nc(C)c(Br)c1-c1nc(CS(=O)(=O)c2ccc(F)cc2)no1	.	.	.	.
N#CC1=C(N)C(C#N)(C#N)[C@H](c2cccnc2)[C@H]2CN(C(=O)OCc3ccccc3)CC=C12	.	?	.	.
CN1c2ccccc2C(O)=C(C(=S)Nc2ccccc2)S1(=O)=O	.	-85.5	.	.
CC1CCCCC1NC(=O)COc1ccc(-n2cnnn2)cc1 (configuration not stated)	.	.	.	.
COCCOCC(O)CN1CCN(c2ccccc2)CC1 (configuration not stated)	.	-78	.	.
O=c1cc(CN2CCN(Cc3ccccc3)CC2)c2cc3c(cc2o1)CCC3	.	-61.9	.	.
